Growth inhibition data for 9 compounds are collected here from PubChem BioAssay (NCI).

Where “and” joins values, the source holds several entries; their conditions need not be identical. Identical values can stand only once. About 79,000 compounds went through this panel and 15% of them were active in at least one assay; those are over-represented in the sample as a whole. More than one record can exist for a structure, and the calls need not agree. Calls of active or inactive are those of the source. Rule as the data show it: active = growth inhibition above about 70%; inactive = the rest.

Experiment [1] is described as follows: NCI Yeast Anticancer Drug Screen. Data for the rad50 strain (AID 155).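 Also: 0% = growth of vehicle-only cultures of the same strain.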 The settings on record: S. cerevisiae rad50 strain growth inhibition, stronger effect = higher value. The essentials:
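Relative growth inhibition (compound vs vehicle) was measured in yeast with a defined repair-gene alteration.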

Experiment [2] in a line: NCI Yeast Anticancer Drug Screen. Data for the mec2-1 strain (AID 157). The settings on record: S. cerevisiae mec2-1 strain, stronger effect = higher value. The essentials:
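Using mec2-1 yeast: add compound, measure growth, express inhibition versus vehicle-treated cultures.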

Experiment [3] is described as follows: NCI Yeast Anticancer Drug Screen. Data for the sgs1 mgt1 strain (AID 161).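 Also: 0% = growth of cultures given vehicle only.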 The settings on record: S. cerevisiae sgs1 mgt1 strain, stronger effect = higher value. The method, boiled down:
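Growth of a repair-deficient yeast mutant was monitored after compound treatment and expressed as inhibition relative to vehicle-treated cultures.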

Experiment [4] is described as follows: NCI Yeast Anticancer Drug Screen. Data for the cln2 rad14 strain (AID 165).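 Also: 0% = growth equal to vehicle treated cultures.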 The settings on record: S. cerevisiae cln2 rad14 strain, stronger effect = higher value. The method, boiled down: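 Yeast strain cln2 rad14, bearing defects in cell cycle control and DNA repair, serves as the test system; values reflect growth inhibition compared with vehicle.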
The nature of experiment [5]: NCI Yeast Anticancer Drug Screen. Data for the bub3 strain (AID 167). The settings on record: S. cerevisiae bub3 mutant strain, stronger effect = higher value. The method, boiled down:
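Screening used yeast with an engineered genetic alteration affecting cell cycle control. Compound-exposed cultures were compared with vehicle cultures, and reduced growth was taken as inhibition.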

The nature of experiment [6]: NCI Yeast Anticancer Drug Screen. Data for the mlh1 rad18 strain (AID 175). The settings on record: S. cerevisiae mlh1 rad18 strain growth inhibition, stronger effect = higher value. The method, boiled down:
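Steps: expose repair-defective yeast to compound; measure growth; express inhibition against vehicle-treated controls.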

Setting [7] is: at 5.0 µM (retest, dose inferred, filed as 0.5).
Setting [8] is: at 50.0 µM (retest, dose inferred, filed as 5.0).

As for `O=c1oc2ccccc2c(O)c1C(C/C(CCN1CCCC1)=N\Nc1ccccc1)c1ccccc1` (configuration not stated), the growth inhibition in experiment [1] (setting [7]) was 3% (inactive); in experiment [1] (setting [8]) it was 3% (inactive); in experiment [1] (at 50.0 µM), 86.3% (active); in experiment [2] (setting [7]), -2% (inactive); in experiment [2] (setting [8]), -2% (inactive); in experiment [2] (at 50.0 µM), 80.7% (active). The growth inhibition is 1% (inactive) in experiment [3] (setting [7]); 1% (inactive) in experiment [3] (setting [8]); 87.8% (active) in experiment [3] (at 50.0 µM); 8% (inactive) in experiment [4] (setting [7]); 8% (inactive) in experiment [4] (setting [8]); 81.3% (active) in experiment [4] (at 50.0 µM). In addition, the growth inhibition in experiment [5] (setting [7]) was -13% (inactive); in experiment [5] (setting [8]) it was -13% (inactive); in experiment [5] (at 50.0 µM), 81.7% (active); in experiment [6] (setting [7]) it was -6% (inactive); in experiment [6] (setting [8]) it was -6% (inactive); in experiment [6] (at 50.0 µM), 83.9% (active).
On to `O=C(OCc1ccccc1)C(C(Cl)c1ccccc1)N(Cc1ccccc1)Cc1ccccc1` (configuration not stated), for which the growth inhibition in experiment [1] (setting [7]) is -2% (inactive); in experiment [1] (setting [8]) it was 53% (inactive); in experiment [1] (at 50.0 µM), 90.8% (active); in experiment [2] (setting [7]) it was 3% (inactive); in experiment [2] (setting [8]), 65% (inactive); in experiment [2] (at 50.0 µM), 81.2% (active). Besides, the growth inhibition is -1% (inactive) in experiment [3] (setting [7]); 50% (inactive) in experiment [3] (setting [8]); 85.5% (active) in experiment [3] (at 50.0 µM); 1% (inactive) in experiment [4] (setting [7]); 53% (inactive) in experiment [4] (setting [8]); 89.8% (active) in experiment [4] (at 50.0 µM). Further, the growth inhibition in experiment [5] (setting [7]) was -1% (inactive); in experiment [5] (setting [8]), 49% (inactive); in experiment [5] (at 50.0 µM), 67.7% (inactive); in experiment [6] (setting [7]), -1% (inactive); in experiment [6] (setting [8]), 56% (inactive); in experiment [6] (at 50.0 µM), 86.5% (active).
On to `CC(=O)Oc1ccc(N=C2C=C(Cl)C(=O)C(Cl)=C2)cc1`, for which the growth inhibition in experiment [1] (setting [7]) is 5% (inactive); in experiment [1] (setting [8]), 23% (inactive); in experiment [1] (at 50.0 µM), 34.5% (inactive); in experiment [2] (setting [7]) it was 9% (inactive); in experiment [2] (setting [8]) it was 26% (inactive); in experiment [2] (at 50.0 µM), -2.05% (inactive). Further, the growth inhibition in experiment [3] (setting [7]) is 2% (inactive); in experiment [3] (setting [8]), 24% (inactive); in experiment [3] (at 50.0 µM), 33.4% (inactive); in experiment [4] (setting [7]), 6% (inactive); in experiment [4] (setting [8]), 14% (inactive); in experiment [4] (at 50.0 µM), -23.8% (inactive). Further, the growth inhibition was 9% (inactive) in experiment [5] (setting [7]); 46% (inactive) in experiment [5] (setting [8]); 22.7% (inactive) in experiment [5] (at 50.0 µM); 7% (inactive) in experiment [6] (setting [7]); 54% (inactive) in experiment [6] (setting [8]); 19.9% (inactive) in experiment [6] (at 50.0 µM).
As for `[C-]#[O+].[C-]#[O+].[C-]#[O+].[Cl-].[Ru+2].c1ccc([PH+](CC[PH+](c2ccccc2)c2ccccc2)CC[PH+](c2ccccc2)c2ccccc2)cc1`, the growth inhibition in experiment [1] (setting [7]) is 50% (inactive); in experiment [1] (setting [8]) it was 98% (active); in experiment [1] (at 50.0 µM), 91% (active); in experiment [2] (setting [7]) it was 45% (inactive); in experiment [2] (setting [8]), 99% (active); in experiment [2] (at 50.0 µM), 92.8% (active). Moreover, the growth inhibition was 55% (inactive) in experiment [3] (setting [7]); 99% (active) in experiment [3] (setting [8]); 93.1% (active) in experiment [3] (at 50.0 µM); 36% (inactive) in experiment [4] (setting [7]); 97% (active) in experiment [4] (setting [8]); 92.2% (active) in experiment [4] (at 50.0 µM). Besides, the growth inhibition was 50% (inactive) in experiment [5] (setting [7]); 98% (active) in experiment [5] (setting [8]); 92.4% (active) in experiment [5] (at 50.0 µM); 56% (inactive) in experiment [6] (setting [7]); 97% (active) in experiment [6] (setting [8]); 91.1% (active) in experiment [6] (at 50.0 µM).
For `Nc1c(Br)cc(Br)c2c1C(=O)c1ccccc1C2=O`, the growth inhibition is 5% (inactive) in experiment [1] (setting [7]); -1% (inactive) in experiment [1] (setting [8]); -10.6% (inactive) in experiment [1] (at 50.0 µM); 2% (inactive) in experiment [2] (setting [7]); 0% (inactive) in experiment [2] (setting [8]); -9.45% (inactive) in experiment [2] (at 50.0 µM). Further, the growth inhibition in experiment [3] (setting [7]) was 3% (inactive); in experiment [3] (setting [8]) it was 0% (inactive); in experiment [3] (at 50.0 µM), 11.6% (inactive); in experiment [4] (setting [7]), 0% (inactive); in experiment [4] (setting [8]) it was 3% (inactive); in experiment [4] (at 50.0 µM), 41.9% (inactive). Further, the growth inhibition in experiment [5] (setting [7]) is 1% (inactive); in experiment [5] (setting [8]) it was 4% (inactive); in experiment [5] (at 50.0 µM) it was 7.65% (inactive); in experiment [6] (setting [7]), 9% (inactive); in experiment [6] (setting [8]), -1% (inactive); in experiment [6] (at 50.0 µM), 4.5% (inactive).
In the case of `[Ni+2].[SH2+]C([SH2+])=Nc1ccccc1.[SH2+]C([SH2+])=Nc1ccccc1.c1ccc(C[P+](c2ccccc2)(c2ccccc2)c2ccccc2)cc1`, the growth inhibition in experiment [1] (setting [7]) was 14% (inactive); in experiment [1] (setting [8]), 91% (active); in experiment [1] (at 50.0 µM), 97.9% (active); in experiment [2] (setting [7]), 26% (inactive); in experiment [2] (setting [8]), 88% (active); in experiment [2] (at 50.0 µM), 98% (active). For the same compound, the growth inhibition in experiment [3] (setting [7]) is 21% (inactive); in experiment [3] (setting [8]) it was 91% (active); in experiment [3] (at 50.0 µM), 97.8% (active); in experiment [4] (setting [7]) it was -6% (inactive); in experiment [4] (setting [8]), 87% (active); in experiment [4] (at 50.0 µM), 90.8% (active). Besides, the growth inhibition is 8% (inactive) in experiment [5] (setting [7]); 85% (active) in experiment [5] (setting [8]); 95.3% (active) in experiment [5] (at 50.0 µM); 40% (inactive) in experiment [6] (setting [7]); 98% (active) in experiment [6] (setting [8]); 98.5% (active) in experiment [6] (at 50.0 µM).
With `CC/C(=C\c1ccc(Cl)cc1)[N+](=O)[O-]`, the growth inhibition in experiment [1] (setting [7]) was 34% (inactive); in experiment [1] (setting [8]), 99% (active); in experiment [1] (at 50.0 µM), 13.1% (inactive); in experiment [2] (setting [7]), 12% (inactive); in experiment [2] (setting [8]), 99% (active); in experiment [2] (at 50.0 µM), -3.1% (inactive). Besides, the growth inhibition is 14% (inactive) in experiment [3] (setting [7]); 99% (active) in experiment [3] (setting [8]); 53.1% (inactive) in experiment [3] (at 50.0 µM); 7% (inactive) in experiment [4] (setting [7]); 99% (active) in experiment [4] (setting [8]); -5.45% (inactive) in experiment [4] (at 50.0 µM). Also, the growth inhibition was 25% (inactive) in experiment [5] (setting [7]); 99% (active) in experiment [5] (setting [8]); 4.95% (inactive) in experiment [5] (at 50.0 µM); 13% (inactive) in experiment [6] (setting [7]); 99% (active) in experiment [6] (setting [8]); 8.15% (inactive) in experiment [6] (at 50.0 µM).
As for `O=[N+]([O-])c1ccccc1`, the growth inhibition is 11% (inactive) in experiment [1] (setting [7]); 75% (active) in experiment [1] (setting [8]); 79.2% (active) in experiment [1] (at 50.0 µM); 3% (inactive) in experiment [2] (setting [7]); 10% (inactive) in experiment [2] (setting [8]); -0.5% (inactive) in experiment [2] (at 50.0 µM). Also, the growth inhibition in experiment [3] (setting [7]) is 3% (inactive); in experiment [3] (setting [8]), 17% (inactive); in experiment [3] (at 50.0 µM) it was 27.1% (inactive); in experiment [4] (setting [7]), 4% (inactive); in experiment [4] (setting [8]) it was 4% (inactive); in experiment [4] (at 50.0 µM) it was 35.5% (inactive). For the same compound, the growth inhibition was 2% (inactive) in experiment [5] (setting [7]); 12% (inactive) in experiment [5] (setting [8]); 13.3% (inactive) in experiment [5] (at 50.0 µM); 6% (inactive) in experiment [6] (setting [7]); 19% (inactive) in experiment [6] (setting [8]); 39.2% (inactive) in experiment [6] (at 50.0 µM).
`C[CH2][Hg][Cl]`: the growth inhibition in experiment [1] (setting [7]) was 99% (active) and 48% (inactive); in experiment [1] (setting [8]), 99% (active); in experiment [1] (at 50.0 µM), 93.1% (active); in experiment [2] (setting [7]), 100% (active) and 46% (inactive); in experiment [2] (setting [8]), 100% (active) and 93% (active); in experiment [2] (at 50.0 µM) it was 95% (active). The growth inhibition in experiment [3] (setting [7]) was 100% (active); in experiment [3] (setting [8]), 100% (active) and 99% (active); in experiment [3] (at 50.0 µM), 94.5% (active); in experiment [4] (setting [7]) it was 99% (active) and 86% (active); in experiment [4] (setting [8]) it was 99% (active); in experiment [4] (at 50.0 µM), 93.3% (active). Further, the growth inhibition is 100% (active) in experiment [5] (setting [7]); 99% (active) in experiment [5] (setting [8]); 93.7% (active) in experiment [5] (at 50.0 µM); 99% (active) and 35% (inactive) in experiment [6] (setting [7]); 99% (active) in experiment [6] (setting [8]); 93.2% (active) in experiment [6] (at 50.0 µM).
